Assay in all cases: NCI-60 one-dose screen, 48 h (100 = growth as untreated, 0 = no growth, -100 = all killed)
Holding throughout (conditions): 10 µM unless noted

Experiment [1] concerns T-47D breast.
The subject of experiment [2] is BT-549 breast.
For experiment [3], the system named is MDA-MB-435 melanoma.
Experiment [4] concerns SW-620 colon.
Experiment [5] concerns MCF7 breast.
Experiment [6] has as its system HCT-116 colon.
Experiment [7] has as its system HCC-2998 colon.
Experiment [8] relates to KM12 colon.

About 83,000 compounds went through this panel and 20% of them were active in at least one assay; those are over-represented in the sample as a whole.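 Activity criterion: percent growth below 10, measured after cells in 96-well plates were exposed to a single compound concentration for 48 hours.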 Values without a mark were called inactive. Active and inactive are the calls of the source.

As to `CC(C)Nc1ccc(Nc2ccc(NC(C)C)cc2)cc1`, the growth in experiment [1] is 31.9%; in experiment [2], 53.2%; in experiment [3], 51.4%; in experiment [4] it was 47.9%; in experiment [5], 28.9%; in experiment [6], 25.7%. For the same compound, the growth in experiment [7] is 61.2%; in experiment [8], 29.3%.
In the case of `CCCCC(CCc1ccc([N+](=O)[O-])cc1)(C(C)=O)C(=O)OCC` (stereo not drawn), the growth in experiment [1] is 90%; in experiment [2], 117%; in experiment [3], 100%; in experiment [4], 91.4%; in experiment [5] it was 91.1%; in experiment [6], 92.2%. Also, the growth is 109% in experiment [7] and 92% in experiment [8].
In the case of `CCCCOS(=O)(=O)c1ccccc1`, the growth was 106% in experiment [1]; 103% in experiment [2]; 95.8% in experiment [3]; 110% in experiment [4]; 102% in experiment [5]; 108% in experiment [6]. Moreover, the growth is 117% in experiment [7] and 109% in experiment [8].
`CC1=CC(=O)C=CC1(C)C(Cl)(Cl)Cl` (stereo not drawn): the growth in experiment [1] was 89.8%; in experiment [2], 103%; in experiment [3], 105%; in experiment [4], 96.7%; in experiment [5], 92.6%; in experiment [6] it was 89.9%. Besides, the growth in experiment [7] is 98.6%; in experiment [8], 108%.
Turning to `CCOC(=O)C1(C)CCCC1N` (stereo not drawn), the growth was 105% in experiment [1]; 116% in experiment [2]; 103% in experiment [3]; 106% in experiment [4]; 104% in experiment [5]; 111% in experiment [6]. Besides, the growth in experiment [7] was 115%; in experiment [8], 98.5%.
Take `Oc1ccc2c(c1)CCc1ccccc1-2`: the growth in experiment [1] was 86.3%; in experiment [2] it was 106%; in experiment [3] it was 96.6%; in experiment [4] it was 103%; in experiment [5] it was 103%; in experiment [6] it was 97.7%. Moreover, the growth in experiment [7] is 102%; in experiment [8] it was 113%.
Turning to `O=[n+]1c2ccccc2n([O-])c2cc(Cl)ccc21`, the growth in experiment [1] is 46.8%; in experiment [2] it was 74.7%; in experiment [3], 100%; in experiment [4], 53.2%; in experiment [5], 28.2%; in experiment [6] it was 28.7%. Besides, the figures for the growth in experiment [7] and in experiment [8] were 93.5% and 79%, respectively.
With `CC(=O)c1ccc2c(c1)CCc1ccccc1-2`, the growth in experiment [1] was 97.8%; in experiment [2], 104%; in experiment [3], 100%; in experiment [4], 102%; in experiment [5], 90.2%; in experiment [6], 96.6%. Further, the growth in experiment [7] and in experiment [8] was 109% each time.
Take `CCCN(CCC)C(=O)c1ccc(C)cc1`: the growth in experiment [1] was 78.5%; in experiment [2], 102%; in experiment [3], 104%; in experiment [4], 94.9%; in experiment [5], 92.1%; in experiment [6], 98.3%. The figures for the growth in experiment [7] and in experiment [8] were 87.4% and 102%, respectively.
In the case of `O=C(CCl)N(c1ccccc1)c1ccccc1`, the growth in experiment [1] was 110%; in experiment [2], 106%; in experiment [3], 98%; in experiment [4], 108%; in experiment [5], 102%; in experiment [6] it was 111%. Besides, the growth in experiment [7] was 119%; in experiment [8] it was 106%.
In the case of `O=C(NOC(=O)c1ccccc1)c1ccccc1`, the growth in experiment [1] is 101%; in experiment [2], 107%; in experiment [3], 96.4%; in experiment [4], 93.8%; in experiment [5] it was 107%; in experiment [6], 95.7%. For the same compound, the growth in experiment [7] was 112%; in experiment [8], 101%.
For the compound `CSc1nc(C)c(C(=O)CCN2CCN(c3ccccn3)CC2)s1`, the growth in experiment [1] is 66.7%; in experiment [2], 113%; in experiment [3], 104%; in experiment [4], 100%; in experiment [5] it was 61.2%; in experiment [6], 105%. Also, the growth in experiment [7] and in experiment [8] was 106% in each case.
In the case of `O=C(OC12CC3CC(CC(C3)C1)C2)c1ccc(NCc2cc(O)ccc2O)cc1`, the growth in experiment [1] was -70% (active); in experiment [2] it was -81.6% (active); in experiment [3], -46% (active); in experiment [4] it was -53.8% (active); in experiment [5], 6.06% (active); in experiment [6], -82.9% (active). Also, the growth in experiment [7] is -73.6% (active); in experiment [8], -60.7% (active).
On to `CN(C)c1ccc(/C=C/c2nccc3ccccc23)cc1`, for which the growth in experiment [1] is 40.2%; in experiment [2], 84.1%; in experiment [3] it was 55.7%; in experiment [4] it was 84.1%; in experiment [5], 30.6%; in experiment [6] it was 81.5%. Also, the values for the growth in experiment [7] and in experiment [8] were 82.9% and 73.3%, respectively.
As for `CCN(CC)CCNc1ccc([N+](=O)[O-])c2sc3ccccc3c(=O)c12`, the growth in experiment [1] was 45.5%; in experiment [2] it was 72%; in experiment [3], 18.4%; in experiment [4] it was -5.78% (active); in experiment [5] it was 8.95% (active); in experiment [6] it was 17.9%. In addition, the growth was 36.6% in experiment [7] and 22.9% in experiment [8].
As to `Oc1cc(Cl)ccc1Cc1ccc(Cl)cc1O`, the growth in experiment [1] was 29.2%; in experiment [2] it was 33.9%; in experiment [3], 46.2%; in experiment [4] it was 81.2%; in experiment [5] it was 68.3%; in experiment [6] it was 41.7%. Moreover, the results for the growth in experiment [7] and in experiment [8] were 88.1% and 98.7%, respectively.
With `O=C1CSC(=S)N1Cc1cccnc1`, the growth is 18.5% in experiment [1]; 51.7% in experiment [2]; 37% in experiment [3]; 17% in experiment [4]; 10.5% in experiment [5]; 42.3% in experiment [6]. Besides, the growth in experiment [7] was 126%; in experiment [8], 7.96% (active).
Take `CC(=O)C1Cc2ccccc2C1=O` (stereo not drawn): the growth in experiment [1] was 101%; in experiment [2], 91.3%; in experiment [3], 103%; in experiment [4], 101%; in experiment [5], 95.4%; in experiment [6] it was 103%. Also, the figures for the growth in experiment [7] and in experiment [8] were 108% and 102%, respectively.
For `CCN1/C(=C/C(C)=C/c2sc3ccc4ccccc4c3[n+]2CC)Sc2ccc3ccccc3c21`, the growth in experiment [1] is -69.8% (active); in experiment [2], -93.3% (active); in experiment [3] it was -97.2% (active); in experiment [4] it was -94.2% (active); in experiment [5], -84.5% (active); in experiment [6] it was -69.5% (active). Besides, the growth is -76.1% (active) in experiment [7] and -93.6% (active) in experiment [8].
Regarding `CCCCCCCCCCCCCCCCCC1=NCCCN1CCO`, the growth in experiment [1] was 103%; in experiment [2], 99.9%; in experiment [3], 115%; in experiment [4] it was 98.9%; in experiment [5] it was 86.7%; in experiment [6], 114%. Also, the growth in experiment [7] is 93.4%; in experiment [8], 106%.
Consider `O=C(c1ccccc1)N(CCCl)C(=O)N(CCCl)C(=O)c1ccccc1`, for which the growth in experiment [1] was 86%; in experiment [2], 100%; in experiment [3] it was 102%; in experiment [4], 110%; in experiment [5] it was 101%; in experiment [6], 90%. For the same compound, the values for the growth in experiment [7] and in experiment [8] were 104% and 102%, respectively.
On to `O=Nc1ccc2ccccc2c1O`, for which the growth in experiment [1] was 51.5%; in experiment [2], 100%; in experiment [3], -73.9% (active); in experiment [4], 61.8%; in experiment [5], 69.9%; in experiment [6], 6.58% (active). For the same compound, the growth in experiment [7] was 103%; in experiment [8] it was 79.3%.
As for `O=C(c1ccc(O)c(Br)c1)c1ccc(O)c(Br)c1`, the growth in experiment [1] was 106%; in experiment [2], 100%; in experiment [3], 118%; in experiment [4], 109%; in experiment [5] it was 117%; in experiment [6], 101%. The growth in experiment [7] is 105%; in experiment [8] it was 99.2%.
`O=C(O)c1cc2c(s1)C(=O)c1sccc1C2=O`: the growth is 36% in experiment [1]; -89.8% (active) in experiment [2]; -99.6% (active) in experiment [3]; -3.95% (active) in experiment [4]; -56.6% (active) in experiment [5]; -27.7% (active) in experiment [6]. The growth in experiment [7] is 8.88% (active); in experiment [8], 79.9%.
For `CC[n+]1ccc(Nc2ccc(NC(=O)c3ccc(Nc4cc[n+](CC)c5ccc([N+](=O)[O-])cc45)cc3)cc2)cc1`, the growth in experiment [1] is 46.3%; in experiment [2], 92.6%; in experiment [3] it was 74.4%; in experiment [4] it was 92.8%; in experiment [5], 36.7%; in experiment [6] it was 65.4%. Also, the growth is 104% in experiment [7] and 65.5% in experiment [8].
Turning to `CCCCCCCCCCCCSC(=N)N`, the growth in experiment [1] was -35.5% (active); in experiment [2], 63.6%; in experiment [3], -73.2% (active); in experiment [4], -61.5% (active); in experiment [5], -30.8% (active); in experiment [6], -64.2% (active). For the same compound, the results for the growth in experiment [7] and in experiment [8] were -80.5% (active) and -21.1% (active), respectively.

(Values after PubChem BioAssay (NCI).)
